Among the data in PubChem BioAssay AID2098 (Broad Institute, 2009) are activity change, negative = inhibition values, retold here.

The campaign covered roughly 300,000 compounds. About 2,300 (0.77%) were called active. The entries come from a sample that favours actives as a whole. A number with no mark means an inactive call.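 The calls were made as follows: active = more than half of replicate wells show activity change below -50%, luminescence cut by over half; inconclusive = some wells, but at most half, below -50%; inactive = no replicate well below -50%.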

This assay in a line: blocking HSF1-driven luciferase expression – cell-based, NIH3T3, luminescence, primary screen (AID 2098).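 Also: luciferase reports HSF-1 transcriptional activity via heat shock element; 0% = median of DMSO wells and -100% = zero luminescence signal.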 As to conditions: NIH3T3-HGL HSE-luciferase, MG132-induced, luminescence 8 h; stronger effect = lower value; screened at 7.5 µM (by protocol).
In the case of `COc1cccc(NC(=O)C2CCCN(c3ncnc4c3nc3n4CCCCC3)C2)c1` (stereo not given), the activity change, negative = inhibition was -3.75%. Regarding `Cc1cccc(N=C2NN=C(c3c[nH]c4ccccc34)CS2)c1`, the activity change, negative = inhibition is 14.3%. Consider `N#CC1=C(N)Oc2[nH]c(=S)[nH]c(=O)c2C12C(=O)Nc1ccccc12` (stereo not given), for which the activity change, negative = inhibition is -4.51%. For `Cn1c(-c2sccc2OCc2cccc(C(F)(F)F)c2)n[nH]c1=S`, the activity change, negative = inhibition is -82.6% (active). Next, `COc1ccc(N(CC(=O)NC2CCCCC2)S(=O)(=O)c2c(C)[nH]c(=O)[nH]c2=O)cc1`: 4.32%. Next, `C=CCn1c(C)cc(C(=O)CN2C(=O)c3ccccc3C2=O)c1C`: 8.2%; `O=C(Cn1c(N2CCN(C/C=C/c3ccccc3)CC2)nc2ccccc21)c1ccccc1`: -0.086%. The same measure for `COc1ccc(C(=O)NC(=S)Nc2ccccc2N2CCN(S(C)(=O)=O)CC2)cc1OC`: -1.5%; for `CC(=O)N[C@H]1[C@H]([C@H](O)[C@H](O)CO)OC(C(=O)O)=C[C@@H]1O`: -3.57%.

Consider `CCOc1ccc(OCc2cccc(C(=O)N(CC)CC)c2)cc1`, for which the activity change, negative = inhibition is -51.8% (active). The same measure for `COC(=O)c1cc(S(=O)(=O)Nc2ccc(C)c(F)c2)c[nH]1`: 5.93%. Next, `CN1CCN(S(=O)(=O)c2ccc(Nc3ccc(F)cc3)nc2)CC1`: -3.3%; `CCCCn1c(N)c(N(CC(C)C)C(=O)c2cccc(S(=O)(=O)N3CCN(C(C)=O)CC3)c2)c(=O)[nH]c1=O`: 0.146%; `CCOc1ccccc1NC(=O)c1cccnc1`: -2.44%. As for `O=C(Nc1cccc2ncccc12)C(Cl)(Cl)Cl`, the activity change, negative = inhibition is -59.5% (active).

On to `CC(C)n1cnc2c(Nc3cccc(Cl)c3)nc(N(CCO)CCCO)nc21`, for which the activity change, negative = inhibition is -11.1%. Next, `O=C(c1ccc(O)cc1)c1ccc(C(=O)O)c(C(=O)O)c1`: -68% (active). Next, `COC(=O)c1nc(NC(=O)c2ccc(Cl)cc2)n[nH]1`: -3.56%; `CCCCn1c(N)c(N(CCOC)C(=O)c2sc3ccccc3c2Cl)c(=O)[nH]c1=O`: -1.16%. Consider `CC(=O)c1c(C)[nH]c(C(=O)COC(=O)CCOc2ccc(C)cc2)c1C`, for which the activity change, negative = inhibition was 5.07%. `COc1ccc(/C=N/NC(=O)c2ccc3c(c2)OCCO3)c(OC)c1`: the activity change, negative = inhibition is -61% (active). Next, `CCOc1ccc(N(CC(=O)NC2CCCCCC2)S(=O)(=O)c2c(C)[nH]c(=O)[nH]c2=O)cc1`: -0.37%. The same measure for `CCN(Cc1ccccc1)C(=O)Cc1ccc(OC)c(S(=O)(=O)N2CCOCC2)c1`: -13.3%; for `O=C(NC(=S)Nc1ccccc1N1CCCCC1)c1ccc(F)cc1`: -7.72%; for `O=C(NC1CCCCC1)c1ccc(-c2ccc(Cl)cc2)o1`: 43.4%. On to `O=C1CC2(CCCC2)Oc2ccc(Cl)cc21`, for which the activity change, negative = inhibition is -9.81%. Consider `COc1ccc(Br)cc1/C=N/NC(=O)c1cccc(S(=O)(=O)N2CCOCC2)c1`, for which the activity change, negative = inhibition is -2.38%. The same measure for `Cc1nc2ccccc2n1CC(O)c1ccccc1` (stereo not given): -6.27%. As for `Cc1ccc(S(=O)(=O)N(C)c2ccc(OCC(=O)OCc3ccc(C#N)cc3)cc2)cc1`, the activity change, negative = inhibition is -4.36%. Next, `Cc1ccc(C)c(N2CCN(C(=O)CCCCn3c(=O)[nH]c4ccccc4c3=O)CC2)c1`: 1.8%; `COc1ccc2[nH]c(=O)c(CN(Cc3cccnc3)S(=O)(=O)c3ccccc3F)cc2c1`: -52.3% (active). Next, `O=C(NCCS(=O)(=O)NCc1ccc(Cl)cc1)c1ccccc1`: 2.35%; `CCOc1cc(C(=O)Nc2ncccn2)cc(OCC)c1OCC`: -4.41%; `CCC(=O)c1ccc(OCC(=O)OCC(=O)NC2CCCCCC2)cc1`: -9.22%. With `CCCCn1c(N)c(N(CC)C(=O)c2ccc(N(C)S(=O)(=O)c3ccc(C)cc3)cc2)c(=O)[nH]c1=O`, the activity change, negative = inhibition was -4.56%. The same measure for `Cc1cc(C(=O)CSc2nc(N)cc(=O)[nH]2)c(C)n1Cc1ccco1`: -33.6%. Regarding `Cc1ccc(NC(=O)CSc2nc(=O)n(CCN(C)C)c3c2CCCC3)c(C)c1`, the activity change, negative = inhibition was -5.63%.

On to `CN(CC(=O)Nc1ccccc1Cl)C(=O)COc1cccc2c1OC(C)(C)C2`, for which the activity change, negative = inhibition is 4.06%. `CCOc1ccc(S(=O)(=O)NCCC(=O)N2CCCCCCC2)cc1`: the activity change, negative = inhibition is 1.97%.

For the molecule `Cc1ccc(C)c(OCCC(=O)OCC(=O)NC(=O)NCc2ccccc2)c1`, the activity change, negative = inhibition was -6.76%. As for `CC(=O)N/C(=C\c1ccccc1)C(=O)OC(C)C(=O)N(C)c1ccccc1` (stereo not given), the activity change, negative = inhibition was 1.34%. Next, `CCOC(=O)c1cccnc1NC(=O)c1ccncc1`: -52.6% (active).

With `O=C(Nc1cccc(F)c1)c1cc(-c2ccco2)nc2ccccc12`, the activity change, negative = inhibition is -58.6% (active).

As to `CCOC(=O)N1CCN(C(=O)CSc2nc(=O)n3cccc(C)c3n2)CC1`, the activity change, negative = inhibition was -2.47%. Next, `Cc1ccc(-n2c(C)cc(C(=O)CN3C(=O)C(=O)N(C4CCCC4)C3=O)c2C)cc1`: -6.89%; `COc1ccc(C2=NN(C(=O)CSc3nc(=O)n4ccc(C)cc4n3)C(c3ccc(C)cc3)C2)cc1` (stereo not given): 11.2%. On to `COC(=O)CCNc1ccc2c(c1)OCCO2`, for which the activity change, negative = inhibition is -72.6% (active). Next, `O=C(Cc1ccc(Br)cc1)NCCc1ccccc1`: 3.74%; `O=C(c1ccc(NS(=O)(=O)c2ccc3[nH]c(=O)[nH]c3c2)cc1)N1CCCCC1`: -2.36%. `O=C(NCc1ccccc1Cl)C1CCN(c2ncnc3c2nc2n3CCCCC2)CC1`: the activity change, negative = inhibition is -6.69%.
